Most compounds without a hit are left out; they make up all but 12% or so of the library.
BAZ2B block – qHTS Assay for Inhibitors of BAZ2B | Bromodomain adjacent to zinc finger domain protein 2B (Homo sapiens), Q9UIF8 | AlphaScreen BAZ2B-H3K14Ac peptide displacement | Potency, µM (series often up to 114 µM), hits mostly inhibitors | hit rate 4.4% among 360,000 | AID 504333, 2011; further: nearly all actives have a fitted effect of over 60% in size
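Complex of BAZ2B and biotin-H3K14Ac (50 nM apiece) forms over 30 min at RT, then faces library compounds up to 110 uM for another 30 min; AlphaScreen beads added, 20 min dark incubation, luminescence read.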
G9a block – qHTS Assay for Inhibitors of Histone Lysine Methyltransferase G9a | G9a H3K9 monomethylation, AlphaScreen, 2 h | Potency, µM (top dose mostly 102 µM), actives largely listed as inhibitors | hit rate 8.8% among 350,000 | AID 504332, 2011; further: nearly all actives have a fitted effect of over 75% in size
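Enzyme 20 nM + cpd, 15 min RT; add b-H3K9 pep 500 nM / SAM 20 uM; 2 h RT; anti-H3K9me1 Ab 0.5 ug/mL + SA donor / anti-rabbit acceptor beads 20 ug/mL each, 10 min; AlphaScreen read.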
HP1b chromo inh – HTS for Inhibitors of HP1-beta Chromodomain Interactions with Methylated Histone Tails; Chromobox protein homolog 1 (Homo sapiens), P83916; AlphaScreen HP1-beta / biotin-H3K9me3 peptide binding; Potency, µM (top dose mostly 114 µM), actives largely listed as inhibitors; hit rate 0.56% among 390,000; further: nearly all actives have a fitted effect of over 70% in size
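Compound inhibition of the preformed complex between 50 nM HP1-beta and 50 nM biotinylated H3K9me3 peptide was read by AlphaScreen. Buffer was PBS pH 7.4 with 0.01% Tween-20. Incubations ran 30 min at room temperature, with 10 ug/mL donor/acceptor beads.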
PI5P4Ka inh – qHTS for Inhibitors of phosphatidylinositol 5-phosphate 4-kinase (PI5P4K); max response, %; hit rate 1.2% among 330,000; PI5P4Kalpha enzyme, ADP-Glo luminescence, 60 min; hits give low values; active means max response of -50% or lower; inconclusive means between -30% and -50%; inactive means -30% or higher; further: value at the top dose of about 77 µM
Target sequence (P48426 whole entry, looked up): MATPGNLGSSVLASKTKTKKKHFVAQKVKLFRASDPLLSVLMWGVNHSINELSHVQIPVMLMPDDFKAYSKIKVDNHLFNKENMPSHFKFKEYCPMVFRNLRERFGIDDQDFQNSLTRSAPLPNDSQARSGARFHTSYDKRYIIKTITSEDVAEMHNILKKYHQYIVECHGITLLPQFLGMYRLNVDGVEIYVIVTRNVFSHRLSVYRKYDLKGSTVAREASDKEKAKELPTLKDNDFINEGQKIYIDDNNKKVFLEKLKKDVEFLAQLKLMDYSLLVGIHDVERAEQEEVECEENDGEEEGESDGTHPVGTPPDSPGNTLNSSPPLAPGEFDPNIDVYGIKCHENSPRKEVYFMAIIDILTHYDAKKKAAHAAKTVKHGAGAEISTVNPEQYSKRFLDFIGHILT
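ADP-Glo luminescence end-point read after a 60 min room-temperature kinase reaction of PI5P4Kalpha plus substrate, initiated with ATP at 5 microM final. Buffer: 0.038 M HEPES pH 7.4, EGTA, 0.1% CHAPS, 5% DMSO.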
PLK1 PBD inh – qHTS for Inhibitors of PLK1-PDB (polo-like kinase 1 - polo-box domain): Primary Screen. hit rate 2.8% among 360,000. AID 720504, 2013. Serine/threonine-protein kinase PLK1 (Homo sapiens), P53350. Plk1 PBD binding of FITC phosphopeptide, fluorescence polarization. Potency, µM, hits mostly inhibitors; further: series mostly up to about 57 µM; nearly all actives have a fitted effect of over 65% in size
JMJD2A Tudor – qHTS Assay for Inhibitors of JMJD2A-Tudor Domain; Lysine-specific demethylase 4A (Homo sapiens), O75164; AlphaScreen JMJD2A-Tudor / H3K4me3 peptide binding; Potency, µM (series often up to 114 µM), hits mostly inhibitors; hit rate 4.4% among 390,000; AID 504339, 2011; further: nearly all actives have a fitted effect of over 50% in size
Large screens that a line does not name were inactive. Unless noted, the call rests on the fitted dose curve; in most records, active means well fitted curve in the direction sought with a large enough effect; inconclusive means small, poorly fitted or top-dose-only effect, or another doubt; inactive means no such curve, though single readings can be large; an effect the other way counts as inactive or inconclusive.

CCOC(=O)N1CCN(C(=O)c2ccc(Cl)c(NC(=O)c3cccs3)c2)CC1	none
Nc1n[nH]c(S(=O)(=O)CCCc2ccccc2)n1	G9a block 50µM
Cc1ccc(C2(C)NC(=O)N(CC(=O)Nc3ccccc3N3CCCCC3)C2=O)cc1 (configuration not stated)	none
C/C(N)=C(/C#N)C(=O)COC(=O)c1ccc(O)cc1	none
O=C(CSc1nnc(NC(=O)c2ccccc2F)s1)NCC1CCCO1 (configuration not stated)	G9a block 14µM, PLK1 PBD inh inconclusive, JMJD2A Tudor inconclusive
Cc1ccc(-n2ncc3c(N4CCN(Cc5ccccc5)CC4)ncnc32)cc1C	none (no result: PI5P4Ka inh, PLK1 PBD inh)
C[C@@H]1CN([C@@H](C)CO)C(=O)c2cc(NC(=O)C3CCCCC3)ccc2O[C@@H](C)CCCCO[C@H]1CN(C)S(=O)(=O)c1ccc(Cl)cc1	none (no result: BAZ2B block, G9a block, HP1b chromo inh, JMJD2A Tudor)
CCn1c(Cc2ccccc2)n[nH]c1=S	G9a block inconclusive, JMJD2A Tudor inconclusive
O=C(NCC(c1cccs1)N1CCOCC1)c1ccccc1NS(=O)(=O)c1ccc(Cl)c([N+](=O)[O-])c1 (configuration not stated)	G9a block 45µM
Clc1ccc(/C=N/Nc2nn[nH]n2)cc1	G9a block 10µM, JMJD2A Tudor inconclusive
Cc1ccc(C(=O)c2c(NC(=O)CSc3nnc(N)s3)sc3c2CCCC3)cc1	BAZ2B block inconclusive, G9a block inconclusive, JMJD2A Tudor inconclusive
O=C(NCC1(c2ccccc2)CCCC1)C(=O)Nc1cccc(C(F)(F)F)c1	none (no result: PI5P4Ka inh, PLK1 PBD inh)
CCn1cc(C2Nc3ccccc3C(=O)N2O)c(C)n1 (configuration not stated)	G9a block 17.8µM
CCC1C2CN(C(C)=O)CC=C2C(C#N)=C(N)C1(C#N)C#N (configuration not stated)	G9a block 45µM
O=C(O)c1cc(-c2ccc(/C=N/Nc3ccc([N+](=O)[O-])cn3)o2)ccc1Cl	G9a block 79µM, HP1b chromo inh inconclusive, PI5P4Ka inh -61, PLK1 PBD inh inconclusive, JMJD2A Tudor 40µM (no result: BAZ2B block)
CCOc1cc(CNC)ccc1OCC(=O)NC(C)(C)C	none (no result: G9a block)
CC(=O)C1=C(C)N(Cc2ccccc2)C(=O)N[C@@H]1c1cccc(C(F)(F)F)c1	G9a block 50µM
O=C(c1ccc(-n2c(SCc3cccc(F)c3)nc3ccccc3c2=O)cc1)N1CCOCC1	PLK1 PBD inh 27µM, JMJD2A Tudor 40µM
Cn1c(=O)n(C)c2cc(CNCc3ccc(F)cc3)ccc21	none (no result: PI5P4Ka inh, PLK1 PBD inh)
O=C(CCn1nnc2ccccc21)N1CCC(O)(c2cccc(F)c2)CC1	PLK1 PBD inh 26.7µM, JMJD2A Tudor 50.1µM
Clc1cccc(-c2ccc(C=Nc3ccc(N4CCOCC4)cc3)o2)c1	BAZ2B block 32µM, G9a block 3.2µM, HP1b chromo inh inconclusive, JMJD2A Tudor inconclusive
O=S1(=O)c2ccccc2Nc2ccccc21	none
Cc1nn(C)cc1/C=N/NC(=S)Nc1ccccc1	G9a block inconclusive, PLK1 PBD inh 12µM, JMJD2A Tudor inconclusive (no result: PI5P4Ka inh)
CCCCC/C=C\C\C=C/C=C/C=C/[C@@H](SC[C@H](NC(=O)CC[C@H](N)C(=O)O)C(=O)NCC(=O)O)[C@@H](O)CCCC(=O)O	none (no result: BAZ2B block, HP1b chromo inh, PI5P4Ka inh, PLK1 PBD inh, JMJD2A Tudor)
CCOc1ccc(C2c3c(oc4ccc(C)cc4c3=O)C(=O)N2Cc2ccc3c(c2)OCO3)cc1OC (configuration not stated)	G9a block inconclusive (no result: PI5P4Ka inh, PLK1 PBD inh)
CCCCOC(=O)c1ccc(NC(=O)CSc2nc3c(c(=O)[nH]2)CCCC3)cc1	G9a block inconclusive (no result: PI5P4Ka inh, PLK1 PBD inh)
CCN1CCCC1CNC(=O)c1cc([N+](=O)[O-])c(N(C)C)cc1OC (configuration not stated)	none
N#Cc1ccc2c(c1)C[C@]1(c3ccsc3)OC3=C(C(=O)OC4(CCCCC4)C3)C2O1	none (no result: G9a block, HP1b chromo inh, PI5P4Ka inh, PLK1 PBD inh, JMJD2A Tudor)

Compound activity deposited in PubChem by National Center for Advancing Translational Sciences (NCATS).
